Measurements from the supplement of paper PMC11537057.
Structures can show the parent of a compound that is named as a salt. Screen size: about 1,700 compounds; about 15 (0.9%) showed activity. Shown is part of a subset that was picked to be rich in actives. Values without a mark were called inactive.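 The calls were made as follows: active = infection cut by 80% or more with cell growth above 90% in both runs; inactive = the rest.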

What follows are compounds tested on HSV-1 strain 17 YFP-ICP4 in A549 (assay: HSV-1 infection relative to DMSO (ICP4-YFP per H2B-RFP signal); higher = more viral infection (less antiviral activity), active = hit call of the paper). Details: 10 µM; 48 h; MOI: 0.1.
Description: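 Selleck FDA-approved library (L1300) screened in duplicate at 10 µM on A549 H2B-mRuby cells in 384-well plates, infected with HSV-1 strain 17 YFP-ICP4 at MOI 0.1 one hour before drug addition. Imaged after 2 days at 37°C. Cell growth (H2B-RFP) and infection (ICP4-YFP) are expressed as % of DMSO-treated wells. Hits: growth >90% and infection <20% of DMSO.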

| Structure (SMILES) | HSV-1 infection |
| --- | --- |
| O=C(O)CCCC[C@@H]1CCSS1 (racemic) [Thioctic acid] | 66.1% |
| N=C(N)NCCC[C@@H](NC(=O)[C@@H]1CCCN1C(=O)[C@@H]1CSSCCC(=O)N[C@@H](Cc2ccc(O)cc2)C(=O)N[C@@H](Cc2ccccc2)C(=O)N[C@@H](CCC(N)=O)C(=O)N[C@@H](CC(N)=O)C(=O)N1)C(=O)NCC(N)=O [Desmopressin Acetate] | 103% |
| NC(=O)CCC(N)C(=O)O (racemic) [DL-Glutamine] | 114% |
| COc1ccc(Cl)c(Nc2nc3ccccc3nc2NS(=O)(=O)c2cccc(NC(=O)C(C)(C)N)c2)c1 [Pilaralisib (XL147)] | 93.5% |
| COc1ccc(-c2nc3cc(C4=NNC(=O)CC4C)ccc3[nH]2)cc1 (configuration not stated) [Pimobendan] | 68.5% |
| CC(=O)[C@@]1(O)CC[C@H]2[C@@H]3CCC4=CC(=O)CCC4=C3[C@@H](c3ccc(N(C)C)cc3)C[C@@]21C [Ulipristal] | 91.8% |
| CCCN(CCC)C(=O)C1=Cc2ccc(-c3ccc(C(=O)N4CCCC4)cc3)cc2N=C(N)C1 [Motolimod (VTX-2337)] | 82.9% |
| CN[C@H]1C(=O)N[C@@H]2Cc3ccc(cc3)Oc3cc4cc(c3O[C@@H]3O[C@H](C(=O)O)[C@@H](O)[C@H](O)[C@H]3NC(=O)CCCCCCCCC(C)C)Oc3ccc(cc3Cl)[C@@H](O)[C@@H]3NC(=O)[C@H](NC(=O)[C@@H]4NC(=O)[C@@H](NC2=O)c2cc(cc(O)c2Cl)Oc2cc1ccc2O)c1ccc(O)c(c1)-c1c(O[C@H]2O[C@H](CO)[C@@H](O)[C@H](O)[C@@H]2O)cc(O)cc1[C@@H](C(=O)NCCCN(C)C)NC3=O [Dalbavancin] | 95.9% |
| CCCCN1CCCC[C@H]1C(=O)Nc1c(C)cccc1C [Levobupivacaine HCl] | 70.8% |
| COc1ccc([C@H]2CNC(=O)C2)cc1OC1CCCC1 [S- (+)-Rolipram] | 97.4% |
| CC(C)C[C@H](N)C(=O)O [L-Leucine] | 100% |
| COC(=O)c1ccccc1O [Methyl salicylate] | 81.4% |
| CCCCC(=O)N(Cc1ccc(-c2ccccc2-c2nn[nH]n2)cc1)C(C(=O)O)C(C)C.CCOC(=O)C(C)CC(Cc1ccc(-c2ccccc2)cc1)NC(=O)CCC(=O)O (configuration not stated) [Sacubitril/valsartan (LCZ696)] | 116% |
| FC(F)(F)c1ccc(CNc2ccc(Cc3c[nH]c4ncc(Cl)cc34)cn2)cn1 [Pexidartinib (PLX3397)] | 102% |
| Cc1ccccc1N1CCN(CCc2nnc3n2CCCC3)CC1 [Dapiprazole Hydrochloride] | 135% |
| CC(C)C[C@H](NC(=O)CNC(=O)c1cc(Cl)ccc1Cl)B1OC(=O)C(CC(=O)O)(CC(=O)O)O1 [Ixazomib Citrate (MLN9708)] | 80.4% |
| CCNC(=O)[C@@H]1CCCN1C(=O)[C@H](CCCNC(=N)N)NC(=O)[C@H](CC(C)C)NC(=O)[C@@H](CC(C)C)NC(=O)[C@H](Cc1ccc(O)cc1)NC(=O)[C@H](CO)NC(=O)[C@H](Cc1c[nH]c2ccccc12)NC(=O)[C@H](Cc1c[nH]cn1)NC(=O)[C@@H]1CCC(=O)N1 [Leuprorelin Acetate] | 105% |
| CCNC(=O)[C@@H]1CCCN1C(=O)[C@H](CCCNC(=N)N)NC(=O)[C@H](CC(C)C)NC(=O)[C@@H](CC(C)C)NC(=O)[C@H](Cc1ccc(O)cc1)NC(=O)[C@H](CO)NC(=O)[C@H](Cc1c[nH]c2ccccc12)NC(=O)[C@H](Cc1c[nH]cn1)NC(=O)[C@@H]1CCC(=O)N1 [Leuprolide Acetate] | 113% |
| O=C(O)c1ccc(-n2nc(-c3ccccc3O)nc2-c2ccccc2O)cc1 [Deferasirox] | 79.8% |
| CC(C)(C)NC(=O)N[C@H](C(=O)N1C[C@H]2[C@@H]([C@H]1C(=O)NC(CC1CCC1)C(=O)C(N)=O)C2(C)C)C(C)(C)C (some centres not stated) [Boceprevir] | 110% |
| COc1c(C)c2c(c(O)c1C/C=C(\C)CCC(=O)O)C(=O)OC2 [Mycophenolic acid] | 14.4% (active) |
| C[C@H](Oc1ccc(S(C)(=O)=O)cc1C(=O)N1CCN(c2ncc(C(F)(F)F)cc2F)CC1)C(F)(F)F [Bitopertin] | 92.8% |
| CCCCCCCCOc1ccccc1C(=O)Nc1ccc(C(=O)OCC[N+](C)(CC)CC)cc1 [Otilonium Bromide] | 60.5% |
| OC[C@@H](O)CN1CCN(c2ccccc2)CC1 [Levodropropizine] | 64.9% |

| Structure (SMILES) | HSV-1 infection |
| --- | --- |
| CC(C)Nc1cc(-c2c[nH]c(C(=O)N[C@H](CO)c3cccc(Cl)c3)c2)c(Cl)cn1 | 69.3% |
| O=C(Cn1ccnc1[N+](=O)[O-])NCc1ccccc1 [Benznidazole] | 115% |
| CC(C)C[C@H](NC(=O)CNC(=O)c1cc(Cl)ccc1Cl)B(O)O [Ixazomib (MLN2238)] | 77.3% |
| N[C@@H]1CN(c2c(F)cc3c(=O)c(C(=O)O)cn([C@@H]4C[C@@H]4F)c3c2Cl)CC12CC2 [Sitafloxacin Hydrate] | 111% |
| O=C([O-])[O-].[Na+].[Na+] [Sodium carbonate] | 88% |
| NC(=O)c1nc(F)cnc1O [Favipiravir (T-705)] | 102% |
| O=C1/C(=C2\Nc3ccccc3C2=O)Nc2ccccc21 [Indigo] | 105% |
| C=CCN1CCCC1CNC(=O)c1cc2nn[nH]c2cc1OC (configuration not stated) [Alizapride HCl] | 55.1% |
| CNC(=O)[C@H](Cc1ccccc1)NC(=O)[C@H](CC(C)C)[C@H](CSc1cccs1)C(=O)NO [Batimastat (BB-94)] | 45.6% |
| CCOC(=O)[C@@H](N)Cc1ccc(-c2cc(O[C@H](c3ccc(Cl)cc3-n3ccc(C)n3)C(F)(F)F)nc(N)n2)cc1 [Telotristat Etiprate (LX 1606 Hippurate)] | 80.1% |
| CO/N=C(\C(=O)N[C@@H]1C(=O)N2C(C(=O)[O-])=C(C[N+]3(C)CCCC3)CS[C@H]12)c1csc(N)n1 [Cefepime Dihydrochloride Monohydrate] | 98% |
| CCCc1nc(C(C)(C)O)c(C(=O)O)n1Cc1ccc(-c2ccccc2-c2nnn[nH]2)cc1 [Olmesartan] | 114% |
| C[C@H](Nc1ncnc2nc[nH]c12)c1cc2cccc(Cl)c2c(=O)n1-c1ccccc1 [Duvelisib (IPI-145, INK1197)] | 69.2% |
| CSCC[C@H](NC(=O)[C@H](CC(C)C)NC(=O)[C@H](Cc1c[nH]c2ccccc12)NC(=O)[C@H](CCC(N)=O)NC(=O)[C@@H](NC(=O)[C@H](Cc1ccccc1)NC(=O)[C@H](CC(=O)O)NC(=O)[C@H](CCC(N)=O)NC(=O)[C@H](C)NC(=O)[C@H](CCCNC(=N)N)NC(=O)[C@H](CCCNC(=N)N)NC(=O)[C@H](CO)NC(=O)[C@H](CC(=O)O)NC(=O)[C@H](CC(C)C)NC(=O)[C@H](Cc1ccc(O)cc1)NC(=O)[C@H](CCCCN)NC(=O)[C@H](CO)NC(=O)[C@H](Cc1ccc(O)cc1)NC(=O)[C@H](CC(=O)O)NC(=O)[C@H](CO)NC(=O)[C@@H](NC(=O)[C@H](Cc1ccccc1)NC(=O)[C@@H](NC(=O)CNC(=O)[C@H](CCC(N)=O)NC(=O)[C@H](CO)NC(=O)[C@@H](N)Cc1cnc[nH]1)[C@@H](C)O)[C@@H](C)O)C(C)C)C(=O)N[C@@H](CC(N)=O)C(=O)N[C@H](C(=O)O)[C@@H](C)O [Glucagon HCl] | 99.3% |
| COc1cc(CNC(=O)CCCCC=CC(C)C)ccc1O [Capsaicin(Vanilloid)] | 86.2% |
| CC1(C)CCC(CN2CCN(c3ccc(C(=O)NS(=O)(=O)c4ccc(NCC5CCOCC5)c([N+](=O)[O-])c4)c(Oc4cnc5[nH]ccc5c4)c3)CC2)=C(c2ccc(Cl)cc2)C1 [Venetoclax (ABT-199, GDC-0199)] | 96% |
| CC(O)c1ccc(S(=O)(=O)NC(=O)NC2CCCCC2)cc1 (configuration not stated) [Hydroxyhexamide] | 94.9% |
| COc1ccc2c(O[C@@H]3C[C@H]4C(=O)N[C@]5(C(=O)NS(=O)(=O)C6CC6)C[C@H]5/C=C\CCCCN(C)C(=O)[C@@H]4C3)cc(-c3nc(C(C)C)cs3)nc2c1C [Simeprevir] | 84.7% |
| COc1cc(C(=O)O)ccc1NC(=O)[C@@H]1N[C@@H](CC(C)(C)C)[C@](C#N)(c2ccc(Cl)cc2F)[C@H]1c1cccc(Cl)c1F [Idasanutlin (RG-7388)] | 101% |
| O=c1[nH]c2ccccc2n1CCN1CCN(c2cccc(C(F)(F)F)c2)CC1 [Flibanserin] | 89.9% |
| CC(C)(Oc1ccc(Cl)cc1)C(=O)OCCOC(=O)c1cccnc1 [Etofibrate] | 109% |
| NCCCC[C@H](NC(=O)[C@@H]1CCCN1C(=O)[C@@H]1CSSC[C@H](NC(=O)CNC(=O)CNC(=O)CN)C(=O)N[C@@H](Cc2ccc(O)cc2)C(=O)N[C@@H](Cc2ccccc2)C(=O)N[C@@H](CCC(N)=O)C(=O)N[C@@H](CC(N)=O)C(=O)N1)C(=O)NCC(N)=O [Terlipressin Acetate] | 110% |
| CCOc1ccc(Cc2cc([C@@H]3O[C@H](SC)[C@@H](O)[C@H](O)[C@H]3O)ccc2Cl)cc1 [Sotagliflozin (LX4211)] | 111% |
